# Hits are enriched below; roughly 5.9% of the tested compounds scored in any of these assays.
# S2 tox = Viability Counterscreen for Primary qHTS for Inhibitors of ATXN expression; AID 651635, 2014; S2 cells (HEK-293 line with an ATXN2-luciferase reporter) viability, CellTiter-Fluor protease fluorescence, 24 h; Potency, µM (highest dose often 56.7 µM), most hits filed as cytotoxic; 400,000 compounds, 0.49% hits; note: nearly all actives have a fitted effect of over 40% in size
# ATXN2 expr inh = Primary qHTS for Inhibitors of ATXN expression | 360,000 compounds, 0.72% hits | HEK-293 ATXN2-luciferase reporter, luminescence, 24 h | Potency, µM (doses to about 57 µM), for inactives: at the top dose activity change, negative = inhibition, actives largely listed as inhibitors; note: % is set by controls: 0 for no effect and ±100 for the full control effect; nearly all actives have a fitted effect of over 55% in size
#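 qHTS (up to 57 uM final) was run with 24 h compound exposure of reporter cells at 37 °C. Each well was multiplexed: SteadyGlo luminescence measured ATXN2-luciferase expression after a fluorogenic Gly-Phe-AFC viability readout (25 uM final).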
# KB-3-1 tox = qHTS assay for MDR1-selective chemotherapeutics: Primary screen using the parental adenocarcinoma cell KB-3-1. KB-3-1 viability, CellTiter-Glo ATP luminescence, 72 h. Potency, µM (top dose mostly 46.1 µM), usual class: cytotoxic. 400,000 compounds, 1.4% hits; note: % is set by controls: 0 for no effect and ±100 for the full control effect; nearly all actives have a fitted effect of over 60% in size
#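 Parental KB-3-1 adenocarcinoma cells in phenol-red-free DMEM with 10% FBS were pin-treated with compounds at several concentrations, incubated 72 h at 37 °C, and viability read by CellTiter-Glo luminescence; concentration-effect curves were fitted after normalization.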
# KB-V1 cytotox = qHTS assay for MDR1-selective chemotherapeutics: Primary screen using the drug-selected MDR subline cells KB-V1 | KB-V1 MDR cells viability, CellTiter-Glo, 72 h | Potency, µM (top dose mostly 46.1 µM), actives largely listed as cytotoxic | 400,000 compounds, 3.4% hits | AID 1347076, 2019; note: % is set by controls: 0 for no effect and ±100 for the full control effect; nearly all actives have a fitted effect of over 60% in size
#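 KB-V1 cells (P-gp-expressing MDR subline of KB-3-1) in phenol-red-free DMEM with 10% FBS were exposed to library compounds over a concentration series for 72 h at 37 degrees C. Viability read by CellTiter-Glo luminescence; concentration-effect curves fitted after normalization.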
# HepG2 tox = qHTS for Inhibitors of TGF-b: Cytotox Counterscreen | 410,000 compounds, 0.76% hits | AID 588856, 2011 | HepG2 CAGA-GFP viability, ATP luminescence, 18 h | Potency, µM (doses to about 46.1 µM), inactives show at the top dose activity change, negative = cytotoxicity, usual class: cytotoxic
#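 CellTiter-Glo luminescence gave cytotoxicity after 18 hours at 37 degrees C. The cells were HepG2 CAGA-GFP in 1% FBS DMEM, stimulated with 500 pg/mL TGF-beta after compound addition. %Activity was normalised to no-cell wells (complete cell-killing) and DMSO (no toxicity), and curves were fitted and classified.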
# TGFb SMAD3 inh = qHTS for Inhibitors of TGF-b; HepG2 CAGA-GFP TGF-b/SMAD3 reporter, GFP fluorescence, 18 h; TGF-beta stimulated, 500 pg/mL final; Potency, µM (doses to about 46.1 µM), inactives show at the top dose activity, negative = inhibition, hits mostly inhibitors; 410,000 compounds, 1.2% hits; AID 588855, 2011; note: % is set by controls: 0 for no effect and ±100 for the full control effect; nearly all actives have a fitted effect of over 65% in size
#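 Read-out: total well GFP (ex488/em500-530) summed from mean per-cell fluorescence. Cells: HEPG2 CAGA-GFP, 1% FBS DMEM, 18 h at 37 degrees C with 500 pg/mL final TGF-beta. Unstimulated wells served as the full-inhibition control; stimulated DMSO wells = 0%.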
# Numbers without * were called inactive; i = inactive; ? = inconclusive; . = no result given. Calls come from the whole dose curve; as a rule, active = well fitted curve in the direction sought with a large enough effect; inconclusive = small, poorly fitted or top-dose-only effect, or another doubt; inactive = no such curve, though single readings can be large; an effect the other way counts as inactive or inconclusive. Potency is the fitted concentration of half-maximal effect.
SMILES,S2 tox,ATXN2 expr inh,KB-3-1 tox,KB-V1 cytotox,HepG2 tox,TGFb SMAD3 inh
N#Cc1c(N2CCCC2)nc(N)c2c(N)nc(N3CCCC3)cc12,i,41%,?,0.73µM*,-9%,?
O=C1N/C(=C/c2ccc(N3CCOCC3)o2)C(=O)N1c1cccc(Cl)c1,i,-33%,?,i,-54%,10µM*
CCc1cc(-c2[nH]ncc2-c2ccc3c(c2)OCO3)c(O)cc1O,?,11µM*,i,9.2µM*,-94%,?
Cn1c(=O)[nH]c2cc3ccccc3cc21,i,22%,1.6µM*,1.3µM*,-6%,-2%
COc1cccc(-c2cccc(NC(=O)C3CCN(Cc4cnn(C)c4)CC3)c2)c1,i,-2%,.,.,1%,-1%
Cc1ccc(-n2cc(CNCCc3ncc(C)[nH]3)c(-c3ccc(F)cc3)n2)cc1,?,25µM*,?,?,-102%,?
COc1ccc([N+](=O)[O-])cc1NC(=O)C(C)N1CCCC1 (stereo not given),i,-6%,i,i,-10%,-9%
Cc1cc(NC(=O)Cn2c(=O)nc(-c3ccccc3F)c3cc(Cl)ccc32)ccc1Br,i,15%,i,i,-11%,-23%
O=C(CSc1nc2ccccc2c(=O)n1Cc1ccco1)NCc1ccco1,i,-7%,i,i,5%,-2%
O=[N+]([O-])c1cccc(/C=N\N=C2c3ccccc3-c3ccccc32)c1O,i,?,?,18µM*,-17%,26%
CC(C)(C)c1ccc(S(=O)(=O)Nc2cccc(C3OCCCO3)c2)cc1,i,-5%,i,15µM*,-2%,0%
Cn1ccc2c(-c3ccc(C(C)(C)C)cc3)cc3c(c21)C1CCC3O1 (stereo not given),i,52%,i,?,-39%,11µM*
Cc1ccc(S(=O)(=O)N2CCOCC2)cc1NC(=O)CN1CCC(Cc2ccccc2)CC1,i,?,21µM*,i,-31%,-23%
O=C(COC(=O)c1ccc(N2CCOCC2)c([N+](=O)[O-])c1)Nc1ccc2c(c1)OCO2,?,3%,?,8.2µM*,11%,0%
CCCC[C@@H]1CNCCN1CCc1cc(C(F)(F)F)cc(C(F)(F)F)c1,35µM*,?,?,?,-115%,?
Cc1ccc(Cl)cc1-n1ncc2c(NCCCc3ccccc3)ncnc21,32µM*,?,?,?,-39%,?
COc1cc(NC(=O)CCC2CCCC2)cc(-n2cnnn2)c1,i,0%,i,21µM*,-2%,10%
Cc1ccc(NS(=O)(=O)c2cc3[nH]c(=O)c(=O)[nH]c3cc2C)cc1N(C)C,i,15%,i,i,-5%,-4%
COc1ccc2cc1Oc1ccc(cc1)CC1c3c(cc(OC)c4c3Oc3cc5c(cc3O4)CCNC5C2)CCN1C (stereo not given),8.4µM*,11µM*,16µM*,?,-103%,10µM*
Cc1ccc(CCNC(=O)c2cc3sccc3n2Cc2ccc(Cl)cc2)cc1,i,-21%,i,i,-19%,-15%
Cc1cc(N2CCN(C(=O)c3ccco3)CC2)n2nc(-c3cccc(Cl)c3)cc2n1,.,20µM*,?,?,-22%,?
COC(=O)c1cc(Cl)ccc1OC,i,7%,.,.,.,.
Clc1ccc(-c2nc3ccccn3c2Nc2ccc3c(c2)OCCO3)s1,i,33%,i,i,-12%,-2%
COc1ccc(C2=Nn3c([n+](C)c4ccccc43)SC2)cc1,?,.,2.6µM*,i,-6%,?
CCOCCCn1c(SCC(=O)Nc2cccc(OC)c2)nc2ccccc2c1=O,?,?,i,?,-10%,-23%
SMILES,S2 tox,ATXN2 expr inh,KB-3-1 tox,KB-V1 cytotox,HepG2 tox,TGFb SMAD3 inh
COc1ccc(CCNc2ncnc3[nH]ncc23)cc1OC,i,-14%,i,i,-9%,-4%
CCOC(=O)C(=Cc1ccc(OCc2ccc([N+](=O)[O-])cc2)c(OC)c1)C(=O)OCC,22µM*,?,?,21µM*,-72%,?
Cc1nc(C)n(CC(=O)NCC2Cc3cc(-c4cccc(OC(F)(F)F)c4)ccc3O2)n1 (stereo not given),i,.,.,.,.,.
Cc1ccc2c(Br)cc(Br)c(O)c2n1,?,6.3µM*,.,.,.,.
CCCN(CC(=O)Nc1ccc(F)c(F)c1F)CC(=O)Nc1c(Cl)cccc1Cl,i,9%,i,18µM*,-6%,9%
CCC1CCCCN1C(=O)Cn1c(=O)cc(C(F)(F)F)c2c(C)nn(C)c21 (stereo not given),i,-32%,i,i,-34%,-12%
CC1(C)CC2C1CCC1(O)CC2(C)CCC1N(O)c1ccc(C(=O)NCCO)cn1 (stereo not given),?,28µM*,?,i,-39%,-25%
NC(=O)COC(=O)c1c2c(nc3ccccc13)CCCC2,i,-24%,i,i,2%,-7%
CCc1ccccc1NC(=O)CN1C(=O)CCSc2ccc(S(=O)(=O)N3CCCC3)cc21,.,.,.,.,-27%,1%
O=C(NCCOc1ccccc1Cl)C(=O)c1c[nH]c2ccccc12,.,3%,i,?,-19%,?
CC1CC(C)CN(S(=O)(=O)c2ccc(C(=O)Nc3nnc(-c4cccs4)o3)cc2)C1 (stereo not given),?,?,?,13µM*,-21%,-8%
Cc1c(NC(=O)COC(=O)C(c2ccc(Cl)cc2)C(C)C)c(=O)n(-c2ccccc2)n1C (stereo not given),i,-4%,?,8.2µM*,-38%,-17%
CCOC(=O)c1cc2c(=O)n3ccccc3nc2n(CC2CCCO2)c1=NC(=O)c1cc(C)cc(C)c1 (stereo not given),i,60%,?,?,-44%,-31%
O=C(CSc1nnc(NC(=O)NC2CCCCC2)s1)Nc1ccccc1F,.,.,.,.,-20%,?
COc1cccc(C(=O)NCC2Cc3c(F)ccc(-c4ncccn4)c3O2)c1OC (stereo not given),i,.,.,.,.,.
Cc1ccc(N2C(=O)N(CC(=O)C(C)(C)C)c3ccccc3S2(=O)=O)cc1C,i,-17%,i,i,-2%,-6%
CCc1ccccc1NS(=O)(=O)c1ccc(NC(=O)N2CCCC2)cc1,i,-5%,i,i,4%,-1%
Cc1cc([N+](=O)[O-])ccc1NCc1cccc2ccccc12,i,-2%,i,13µM*,-10%,-24%
O=C(O)C1CCN(c2ncc(-c3ccc4c(c3)OCCCO4)s2)CC1,.,.,i,i,.,.
O=C(CSc1nnc(-c2cccnc2)n1Cc1ccco1)c1ccc2ccccc2c1,i,-7%,i,15µM*,-12%,-19%
